# Test results from PubChem BioAssay AID1445 (SRMLSC, 2008).
# Out of some 220,000 compounds screened, about 910 (0.41%) were called active. Only a selection was taken, and actives are over-represented in it overall. Measured potencies and affinities stand elsewhere. Values without a mark were called inactive.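 The calls were made as follows: active = primary inhibition above the hit cutoff, then over 50% inhibition at one or more dose response concentrations (cut at about 23% in these data, passing the limit was not always enough); inconclusive = conflicting primary data, or primary hits not chosen for dose response; inactive = low primary inhibition, or under 50% at every dose.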
# Biological target: Aminopeptidase N (Plasmodium falciparum (isolate 3D7)) (UniProt O96935)
# Test: P. falciparum M1AAP inhibitors, biochemical, fluorogenic H-Leu-NHMec substrate, 1536-well (AID 1445);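 also: plate controls were DMSO full reaction for no effect and no enzyme background for full effect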
# Conditions: recombinant M1AAP, H-Leu-NHMec fluorogenic kinetic assay
# [1] = at 30 µM, active compounds read high unless noted
# Chain of Aminopeptidase N (Plasmodium falciparum (isolate 3D7)) (O96935 whole entry, looked up): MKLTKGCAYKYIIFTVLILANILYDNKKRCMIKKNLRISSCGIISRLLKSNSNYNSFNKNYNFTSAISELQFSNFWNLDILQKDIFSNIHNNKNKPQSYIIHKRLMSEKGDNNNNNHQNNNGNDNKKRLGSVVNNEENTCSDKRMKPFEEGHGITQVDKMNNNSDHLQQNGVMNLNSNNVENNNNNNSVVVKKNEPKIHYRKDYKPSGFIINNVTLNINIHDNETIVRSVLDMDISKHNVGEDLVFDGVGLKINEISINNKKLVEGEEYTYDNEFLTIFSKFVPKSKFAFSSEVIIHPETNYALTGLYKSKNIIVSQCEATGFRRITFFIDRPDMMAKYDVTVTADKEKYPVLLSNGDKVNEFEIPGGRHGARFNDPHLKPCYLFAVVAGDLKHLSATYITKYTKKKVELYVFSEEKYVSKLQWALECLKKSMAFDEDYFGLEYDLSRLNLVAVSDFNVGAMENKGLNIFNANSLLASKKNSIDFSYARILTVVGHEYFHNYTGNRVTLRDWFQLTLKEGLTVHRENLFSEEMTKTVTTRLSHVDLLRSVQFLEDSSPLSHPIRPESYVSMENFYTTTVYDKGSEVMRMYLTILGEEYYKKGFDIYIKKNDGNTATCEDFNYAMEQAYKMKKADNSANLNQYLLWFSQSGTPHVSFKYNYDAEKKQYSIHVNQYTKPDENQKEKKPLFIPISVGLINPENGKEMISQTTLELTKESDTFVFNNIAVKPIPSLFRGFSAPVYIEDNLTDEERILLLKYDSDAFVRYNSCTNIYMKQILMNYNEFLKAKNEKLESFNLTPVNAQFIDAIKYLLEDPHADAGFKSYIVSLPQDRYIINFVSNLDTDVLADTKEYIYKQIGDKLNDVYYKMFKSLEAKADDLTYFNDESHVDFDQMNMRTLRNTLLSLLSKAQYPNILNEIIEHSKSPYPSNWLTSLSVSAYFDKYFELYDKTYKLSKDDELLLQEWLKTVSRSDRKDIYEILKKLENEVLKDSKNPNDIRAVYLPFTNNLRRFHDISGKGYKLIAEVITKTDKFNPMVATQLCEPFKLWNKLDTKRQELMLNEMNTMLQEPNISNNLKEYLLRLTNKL
smiles,measurement,setting,value
COC(C[C@H](O)CC(=O)[C@H](C)OCc1ccccc1)OC,inhibition,[1],1.19%
COC(=O)c1sc2nc(-c3ccccc3)c3c(c2c1N)CCCC3,inhibition,[1],0.85%
COc1ccc(CN(C)C(=S)Nc2ccc(OC(F)F)cc2)cc1,inhibition,[1],-1.27%
O=C1CCCc2nc3nc4ccccc4n3cc21,inhibition,[1],-2.88%
CCOC(=O)CSc1nc2c(sc(=S)n2-c2ccccc2)c(=O)[nH]1,inhibition,[1],7.91%
CCOc1ccc(-n2c(=S)sc3c(=O)[nH]c(SCC(=O)NC(C)CC)nc32)cc1 (configuration not stated),inhibition,[1],11.5%
CCOC(=O)CC(=O)CSc1nc2c(sc(=S)n2-c2ccccc2)c(=O)[nH]1,inhibition,[1],21.4%
CC1CCN(C(=O)CSc2nc(N)cc(N)n2)CC1,inhibition,[1],-2.52%
CCN(CC)C(=O)CSc1nc2c(sc(=S)n2-c2ccccc2)c(=O)[nH]1,inhibition,[1],5.01%
CCOc1ccc(-n2c(=S)sc3c(=O)[nH]c(SCC(=O)NCC4CCCO4)nc32)cc1 (configuration not stated),inhibition,[1],18.3%
CCOc1ccc(-n2c(=S)sc3c(=O)[nH]c(SCC(=O)NCc4ccco4)nc32)cc1,inhibition,"at 30 µM, active compounds read high",29.8% (active)
same,inhibition,at 100 µM (top of the series),46.1%
CCOC(=O)CSc1nc2c(sc(=S)n2-c2ccc(OCC)cc2)c(=O)[nH]1,inhibition,[1],13.9%
CCOc1ccc2c(c1)c1nnc(SCC(=O)N3CCC(C)CC3)nc1n2C,inhibition,[1],7.57%
CCCc1ccc(OCC(=O)NNC(=O)c2cccnc2)cc1,inhibition,[1],-2.33%
Cc1cc(C(F)(F)F)nc(Nc2nc(C)c3ccccc3n2)n1,inhibition,[1],10.9%
COc1cc2ccc(=O)oc2cc1OCC(O)C(C)(C)O (configuration not stated),inhibition,[1],14.1%
COc1cccc(/C=N/Nc2nc3ccccc3n3cnnc23)c1,inhibition,[1],0.89%
CCOC(=O)c1cc(-c2ccccc2)n(CCC(=O)N2CCN(c3ccc(OC)cc3)CC2)c1C,inhibition,[1],5.67%
Cc1cc(C)n(/N=C/c2c[nH]c3ccccc23)c(=O)c1C#N,inhibition,[1],5.27%
CCc1ccc(NC(=O)CSc2nc3ccsc3c(=O)n2CCCCCC(=O)O)cc1,inhibition,[1],-11.3%
COc1cc(NC(C)=O)ccc1-c1cc2ccccc2oc1=O,inhibition,[1],4%
COc1ccc(NC(=O)C2CCC(=O)N2)cc1 (configuration not stated),inhibition,[1],3.48%
COc1ccc(C(C(=O)NC(C)(C)C)N(C(=O)CNC(=O)c2cccs2)c2ccc(C)cc2)cc1OC (configuration not stated),inhibition,[1],-2.96%
O=C(COC(=O)c1ccc(Cl)nc1)Nc1ccc(S(=O)(=O)N2CCCC2)cc1,inhibition,[1],9.72%
Nc1ccc(C23CC4CC(CC(C4)C2)C3)cc1,inhibition,[1],1.15%
CCOC(=O)c1cnc2c(-c3ccc(Cl)cc3)cnn2c1C,inhibition,[1],-12.2%
CC(=O)c1cnc2c(-c3ccc(Cl)cc3)cnn2c1C,inhibition,[1],-0.05%
CC(C)(C)C(=O)NC(=S)Nc1ccc(F)cc1,inhibition,[1],4.15%
O=c1cc(-c2ccc(F)cc2F)[nH]c2ccccc12,inhibition,[1],-3.62%
O=c1cc(CSc2nnc(COc3ccccc3Cl)o2)nc2sccn12,inhibition,[1],25.3% (active)
CC(C)NC(=O)CSc1nnc(COc2ccccc2Cl)o1,inhibition,[1],8.56%
O=c1cc(CSc2nc3cc(Cl)ccc3o2)nc2sccn12,inhibition,[1],4.21%
O=c1cc(CSc2ccc(S(=O)(=O)N3CCCCC3)cn2)nc2sccn12,inhibition,[1],24.1% (active)
O=c1cc(CN2CCN(S(=O)(=O)c3ccc4ccccc4c3)CC2)nc2sccn12,inhibition,[1],-6.82%
O=c1cc(CN2CCN(S(=O)(=O)c3ccccc3)CC2)nc2sccn12,inhibition,[1],-0.76%
CN(C)CCCNS(=O)(=O)c1cc(Cl)c(Cl)cc1Cl,inhibition,[1],0.71%
C#CCOC(=O)Nc1ccc(OCC(F)(F)F)nc1,inhibition,[1],-3.37%
O=C(O)Cc1cc(C(=O)Nc2ccc(Br)cc2)sc1-c1ccccc1,inhibition,[1],8.41%
COc1ccc([N+](=O)[O-])cc1NC(=O)C(C)OC(=O)c1cccnc1 (configuration not stated),inhibition,[1],-3.23%
CC(C)[C@H](NC(=O)c1ccc(Cl)c([N+](=O)[O-])c1)C(=O)NCc1ccc(F)cc1,inhibition,[1],3.78%
Cc1cc(NC(=O)c2ccccc2)ncc1NC(=O)c1ccco1,inhibition,[1],5.34%
Cc1cc(NC(=O)c2ccco2)ncc1NC(=O)CCc1ccccc1,inhibition,[1],29.7% (active)
Cc1cc(NC(=O)c2ccco2)ncc1NC(=O)Cc1ccccc1,inhibition,[1],0.67%
CC1CCCC(NC(=O)CCn2c(=S)oc3ccccc32)C1C (configuration not stated),inhibition,[1],3.48%
Cc1ccc(-n2c(-c3nn(C)c(C)c3Cl)n[nH]c2=S)cc1,inhibition,[1],1.9%
CCNC(=O)C1CC(=O)N(Cc2ccc3c(c2)OCO3)C(=Nc2ccc(F)cc2)S1 (configuration not stated),inhibition,[1],27% (active)
CCNC(=O)C1CC(=O)N(Cc2ccc3c(c2)OCO3)C(=Nc2ccc(OCC)cc2)S1 (configuration not stated),inhibition,[1],-1.35%
CNC(=O)C1CC(=O)N(Cc2ccc3c(c2)OCO3)C(=Nc2ccc(F)cc2)S1 (configuration not stated),inhibition,[1],-5.29%
COc1ccc(NC(=S)N2CCN(c3ncccn3)CC2)cc1,inhibition,[1],4.34%
CC1=CC(c2ccccc2)n2nnnc2N1 (configuration not stated),inhibition,[1],-5.78%
c1ccc(N2CCN(c3nc4ccccc4n4cnnc34)CC2)cc1,inhibition,[1],14.5%
c1ccc2c(c1)nc(N1CCOCC1)c1nncn12,inhibition,[1],4.1%
c1cnc(N2CCN(c3nc4ccccc4n4cnnc34)CC2)nc1,inhibition,[1],24.4% (active)
Cc1cc(C)n(Cc2nc3ccccc3n2C)n1,inhibition,[1],-3.79%
CC(C)(C)[C@H]1C=C(C(=O)NC2CC2)O[C@@H](OCc2ccc(CO)cc2)C1,inhibition,[1],1.09%
NC(=O)c1sc(=S)n2c1[nH]c(=O)c1sccc12,inhibition,[1],17.2%
CCCCCNC(=O)c1ccc2c(=O)n(CC3CCCO3)c(=S)[nH]c2c1 (configuration not stated),inhibition,[1],5.58%
O=C(NC1CCCCC1)c1sc(=S)n2c1[nH]c(=O)c1ccccc12,inhibition,[1],0.76%
O=C(NCC1CCCO1)c1sc(=S)n2c1[nH]c(=O)c1ccc(C(=O)N3CCCCC3)cc12 (configuration not stated),inhibition,[1],20.2%
CC(=O)NNC(=O)c1sc(=S)n(C)c1C,inhibition,[1],0.62%
CCCCCNC(=O)c1ccc2c(=O)n(CC3CCCO3)c(=O)[nH]c2c1 (configuration not stated),inhibition,[1],4.6%
O=C(NCc1ccccc1)c1sc(=S)n2c1[nH]c(=O)c1ccccc12,inhibition,[1],18.5%
Cc1ccc(CNC(=O)c2ccc3c(=O)[nH]c4c(C(=O)NCC5CCCO5)sc(=S)n4c3c2)cc1 (configuration not stated),inhibition,[1],23%
O=C(O)c1c2c(nc3ccc(S(=O)(=O)N4CCC(C(=O)NC5CCCCCC5)CC4)cc13)CCCC2,inhibition,[1],23.1%
O=C(NCCc1ccccc1)C1CCN(C(=O)c2sccc2-n2cccc2)CC1,inhibition,[1],5.4%
COc1ccc(NC(=O)CSc2ccc(-c3cccs3)nn2)c(OC)c1,inhibition,[1],4.92%
N#Cc1c(NC(=O)CSc2nnc(-c3ccccc3)o2)sc2c1CCCC2,inhibition,[1],21.3%
CCCCN(CC)CCCNC(=O)c1cc2cc3ccc(OC)cc3nc2o1,inhibition,[1],29.5%
CCOc1cc(/C=N/NC(=O)c2ccc(-c3csc(Nc4ccc(C)cc4)n3)cc2)ccc1OCC(=O)O,inhibition,[1],14.3%
CCCCc1ccc(NC(=O)C(C)CC)cc1 (configuration not stated),inhibition,[1],1.58%
O=[N+]([O-])c1cc(S(=O)(=O)N2CCCC2)ccc1NCCCN1CCOCC1,inhibition,[1],4.04%
COc1cccc(N2CC(C)Cn3c2nc2c3c(=O)n(CCN3CCOCC3)c(=O)n2C)c1 (configuration not stated),inhibition,[1],2.83%
O=[N+]([O-])c1ccc(Cl)cc1N1CCCCC1,inhibition,[1],4.92%
O=C1OC(/C(=C\Nc2ccccc2)[N+](=O)[O-])c2ccccc21 (configuration not stated),inhibition,[1],7.21%
OCCNc1nc(OCC(F)(F)F)nc(N2CCN(C34CC5CC(CC(C5)C3)C4)CC2)n1,inhibition,[1],9.11%
O=C(Nc1ccc(N2CCCCCC2)cc1)c1ccccc1Cl,inhibition,[1],-5.82%
O=C(COC(=O)c1cc(NS(=O)(=O)c2cccs2)ccc1O)Nc1ccc(F)c(F)c1F,inhibition,[1],6.76%
CCOc1ccc(CCNC(=O)COC(=O)c2cc(OC)cc(OC)c2)cc1OCC,inhibition,[1],6.82%
CC1(C)Oc2ccc3ccc(=O)oc3c2-c2cnoc21,inhibition,[1],50.2%
O=C1Nc2ccccc2S/C1=C/Nc1cccc(Cl)c1,inhibition,[1],-0.46%
Cn1c(SCC(=O)Nc2ccc3c(c2)oc2ccccc23)nnc1-c1ccccc1,inhibition,[1],25.6% (active)
CC(C)C(C)(C#N)NC(=O)CSc1nc2scc(-c3ccco3)c2c(=O)n1-c1ccccc1 (configuration not stated),inhibition,[1],24.4% (active)
COc1cc(O)c(C(CC(=O)N2CCN(c3ccccc3)CC2)c2ccc(N(C)C)cc2)c(OC)c1 (configuration not stated),inhibition,[1],0.72%
Cc1nc2c(c3c1[nH]c1ccccc13)C(O)CC(C)(C)C2 (configuration not stated),inhibition,[1],22.4%
CCOc1cc(C=C2C(=O)c3ccccc3C2=O)ccc1OCC(=O)Nc1ccc(C)cc1,inhibition,[1],2.91%
CN(C)CCCN1C(=O)c2oc3ccccc3c(=O)c2C1c1cccs1 (configuration not stated),inhibition,[1],10.7%
Cn1nnnc1SCC(=O)Nc1c(Cl)cccc1Cl,inhibition,[1],-11.1%
CCOC(=O)c1cc(-c2ccc(/C=N\n3cnnc3)o2)ccc1Cl,inhibition,[1],3.07%
CCCCN1C(=O)C(O)=C(C(C)=O)C1c1ccccc1[N+](=O)[O-] (configuration not stated),inhibition,[1],-0.46%
Cc1ccc(-c2cc3ncc(C#N)c(N)n3n2)cc1,inhibition,[1],6.77%
O=C(NCc1ccccc1)C1CCN(C(=O)NCc2ccccc2)CC1,inhibition,[1],17.5%
COc1ccc(-c2cc(=O)c3c(O)c(OC)c(O)cc3o2)cc1,inhibition,[1],17%
CCOCCCNCc1cccc(OCc2ccc(F)cc2)c1,inhibition,[1],-0.98%
C/C(=N\NC(=O)c1cc2ccccc2cc1O)c1cc2ccccc2o1,inhibition,[1],3.43%
Cc1cccc(N(CC(=O)NC2CCCC2)C(=O)CS(=O)CC(=O)Nc2ccc3c(c2)OCO3)c1C (configuration not stated),inhibition,[1],6.68%
Cc1ccc(CN2C(=O)N/C(=C\c3cccn3-c3cccc(C(=O)O)c3)C2=O)cc1,inhibition,[1],11.9%
